Reference: PMC4552634, “A New Set of Chemical Starting Points with Plasmodium falciparum Transmission-Blocking Potential for Antimalarial Drug Discovery” (PLoS ONE, 2015)
Screen size: about 13,000 compounds; about 3,200 (25%) showed an effect of 50% or more. This is one part of the list.

Test system: P. falciparum stage V gametocytes
Design: BacTiter-Glo ATP luminescence viability of purified stage V gametocytes in 384-well plates, per cent inhibition versus DMSO
Conditions: 48 h, 5 µM; inhibitor

SMILES | % Inhibition [%]
O=C(NCCCN(Cc1ccc(F)cc1)c1ccccn1)C(c1cc2ccccc2o1)N1CCN(C(c2ccccc2)c2ccccc2)CC1 (centres unmarked) [TCMDC-141022] | 15.04
COCCNCc1cccc(-c2ccc3c(Nc4ccc(Oc5ccccc5)cc4)ccnc3c2)c1 [TCMDC-138478] | 82.82
CCN1CCN(c2cc(C)c3cc(NC(=O)c4ccc(N(CC)CC)cc4)ccc3n2)CC1 [TCMDC-125574] | 18.21
FC(F)(F)c1ccc(CSc2ccc3nnc(-c4ccccn4)n3n2)cc1 [TCMDC-125344] | 51.34
Cc1ccccc1C1CCN(C2CCC(NC(=O)c3ccc(-c4ccccn4)s3)CC2)CC1 (stereo not drawn) [TCMDC-134106] | -14.35
CNC(=O)c1ccc2nc(C3CC3)n(CC3CCN(S(=O)(=O)c4cccc(Cl)c4)CC3)c2c1 [TCMDC-136189] | 88.15
NS(=O)(=O)c1cccc(-c2ccc3ncc(N4CCOCC4)nc3c2)c1 [TCMDC-134052] | 73.87
FC(F)(F)c1ccc(/C=C/c2cncnc2Nc2ccc3nc(Cc4ccccc4)[nH]c3c2)cc1 [TCMDC-138660] | -4.612
CC(C)COc1ccc(Cl)cc1Nc1nc(-c2nc3ccccc3[nH]2)cs1 [TCMDC-137041] | 2.246
Fc1ccc(COc2ccc(Nc3ncnc4ccc(I)cc34)cc2Cl)cc1 [TCMDC-138628] | -1.956
CCN1CCN(c2cc(C)c3cc(NC(=O)c4ccc(OC)c([N+](=O)[O-])c4)ccc3n2)CC1 [TCMDC-123599] | 3.112
COc1cc(Cc2cnc(N)nc2N)ccc1OCc1ccc(-c2csnn2)cc1 [TCMDC-138683] | -3.694
O=C(NCCN1CCN(S(=O)(=O)c2ccc(OC3CCNCC3)c(Br)c2)CC1)c1ccc(Cl)c(Cl)c1 [TCMDC-141153] | 84.33
COc1ccc2nccc([C@@H](O)CN3CCC(NC(=O)CCC(=O)c4cc(C(C)(C)C)ccc4OC)CC3)c2c1 [TCMDC-141108] | 21.12
C[C@@H]1C[C@@H]([C@H](O)CC2CC(=O)NC(=O)C2)C(=O)[C@@H](C)C1 [TCMDC-125838] | 50.08
O=C(/C=C/c1ccc(Cl)c(Cl)c1)NCCCCCN1C2CCC1CC(c1c[nH]c3ccccc13)C2 (centres unmarked) [TCMDC-139239] | -9.344
O=C(Cn1c(SCc2cccc(F)c2F)cc(=O)c2ccccc21)N(CCN1CCCCC1)Cc1ccc(-c2ccc(C(F)(F)F)cc2)cc1 [TCMDC-141466] | 112.5
COC(=O)c1cc(C(=O)CN(Cc2ccccc2)C(C)C)ccc1O [TCMDC-131766] | 18.13
Cc1cnc(-c2ccc(NC(=O)N3CCc4cc5nccc(N6CCN7CCC[C@H]7C6)c5cc43)c3ccccc23)o1 [TCMDC-140052] | -7.754
O=c1cc(NCCCNCc2scc3c(Cl)cc(C(F)(F)F)nc23)[nH]c2ccccc12 [TCMDC-141146] | 31.07
COc1cc2ncnc(Nc3ccc(Br)c(Cl)c3)c2cc1OC [TCMDC-131909] | 14.07
O=C(C=Cc1ccc(Cl)c(Cl)c1)NCCCCCN1CCC(CCNC(=O)c2ccc3c(c2)OCO3)CC1 [TCMDC-139568] | 96.26

SMILES | % Inhibition [%]
CC(C)CCNCC(O)Cn1c2ccc(Cl)cc2c2cc(Cl)ccc21 (centres unmarked) [TCMDC-125673] | 69.1
O=C(NCc1cccc(F)c1)Nc1ccc(-c2cccc(-c3nc4ccc(F)cc4[nH]3)c2)cc1 [TCMDC-133296] | 0.06231
N#Cc1cccc(Nc2nccc(NCC(O)c3ccc(C(F)(F)F)cc3)n2)c1 (stereo not drawn) [TCMDC-136590] | 5.433
COc1ccc2nccc([C@@H](O)CN3CCC(NCc4cnc5snnc5c4)C(F)C3)c2c1 (some centres unmarked) [TCMDC-141752] | 25.48
CCc1ccccc1-c1csc(C(=O)NCC2CCN(Cc3ccc(C(C)(C)C)cc3)C2)c1 (centres unmarked) [TCMDC-134448] | 91.94
Cc1ccc2nc(NC#N)[nH]c2c1 [TCMDC-131394] | 6.156
Cc1cc(N(C)C2CCN(C)CC2)nc(Nc2ccc(Cl)cc2)n1 [TCMDC-132418] | 22.03
O=C(O)C(F)(F)F.c1ccc(CNCc2ccc(-c3ccc(-c4nc5ccccc5[nH]4)cc3)cc2)cc1 [TCMDC-132711] | -28.39
O=C(Nc1cccc([N+](=O)[O-])c1)Nc1cccc(C(F)(F)F)c1 [TCMDC-123674] | -87.02
COc1c(O)cc2oc(-c3ccc(O)cc3)cc(=O)c2c1O [TCMDC-123942] | 46.88
COc1cc2nc(Nc3ccc4c(c3)OCCO4)nc(N)c2cc1OC.Cl [TCMDC-131882] | -45.81
N#CN1CC[C@@H](NS(=O)(=O)Cc2ccc(Cl)c(Cl)c2)C1 [TCMDC-133787] | 27.55
CCOc1cc(C(=O)NCCN(C(C)C)C(C)C)ccc1-c1nc2ccc(Cl)cc2[nH]1 [TCMDC-140910] | 18.37
c1ccc(CCNCc2cccc(-c3ccccc3CNCc3ccc4c(c3)OCO4)c2)nc1 [TCMDC-140068] | 70.81
Cc1csc(-c2ccc3[nH]cc(C4=CCN(C)CC4)c3c2)n1 [TCMDC-132040] | -6.013
N#Cc1ccc(N(CCOC(=O)c2ccccc2)Cc2ccccc2C(F)(F)F)cc1C(F)(F)F [TCMDC-135738] | -18.34
CCn1ccc2c(N3CCCCS3(=O)=O)cc(C(=O)N[C@@H](Cc3ccccc3)[C@H](O)CNC(C)(C)CCCC(C)C)cc21 [TCMDC-135311] | 61.66
O=C(Nc1nccs1)c1sc2ccccc2c1O [TCMDC-124521] | -6.294
O=C(c1cc(C(=O)Nc2ccccc2)c(=O)n(-c2ccccc2)c1)c1cc(Cl)ccc1O [TCMDC-124511] | 30.05
CC(=O)Nc1ccc(C(=O)Nc2cccc(-c3ccc(-c4nc5cc(F)ccc5[nH]4)s3)c2)cn1 [TCMDC-136833] | -51.51
Cc1cccc2nc(-c3ccc(-c4cccc(C(=O)N5CCCCC5C(C)O)c4)s3)[nH]c12 (stereo not drawn) [TCMDC-132331] | 10.35
COc1cc(F)c2nccc([C@@H](O)CN3CCC(NCc4cc5c(cc4F)OCCO5)CC3)c2c1 [TCMDC-141570] | 69.54

SMILES | % Inhibition [%]
COCc1ccccc1C(=O)NCCOc1cc(C)cc(C)c1 [TCMDC-134843] | -15.71
N#Cc1cccc(CNC(=O)c2cccc(Nc3ccnc4ccc(F)cc34)c2)c1 [TCMDC-136309] | 21.53
Cc1cc(NCCC(=O)NCCOc2ccccc2)nc(NCCOc2ccccc2)n1 [TCMDC-134877] | 53.53
O=C(O)c1ccc(OCOCOc2ccc(C(=O)O)c(O)c2)cc1O [TCMDC-131764] | 13.72
O=C(Nc1ccccc1)c1ccc(N2CCC(COc3cccc(C(F)(F)F)c3)CC2)nc1 [TCMDC-134507] | -9.482
CNC(=O)c1cnc(Nc2ccc(N3CCN(C)CC3)cc2)nc1Nc1cccc(OC(C)C)c1 [TCMDC-141384] | -23.05
Cc1cccc2[nH]c(-c3cccc(-c4ccc(NC(=O)NCc5cccc(F)c5)cc4)c3)nc12 [TCMDC-133289] | 46.25
Cc1cc(N[C@@H](CC(C)C)C(=O)NCc2cccs2)nc(NCCc2cccs2)n1 [TCMDC-134815] | 136.3
O=C(O)c1ccc(-c2c[nH]c3ncc(-c4ccc(Cl)cc4)cc23)cc1 [TCMDC-135860] | 22.96
Cc1cc(NCc2ccccc2)nc2cc(O)ccc12 [TCMDC-125297] | 15.33
CCOC(=O)c1c(SCc2cccc(F)c2F)[nH]c2ccccc2c1=O [TCMDC-141118] | 58.44
CCC[C@@H]([C@@H](CC1CCCCC1)C(=O)N[C@H](C(=O)Nc1nccs1)C(C)(C)SC)N(O)C=O [TCMDC-138113] | -0.06569
N#Cc1ccc(N2C[C@@H](OCc3ccccc3)C[C@H]2C(=O)NCCC(c2ccccc2)c2ccccc2)c2ccccc12 [TCMDC-135421] | 62.52
c1ccc(CN2CCC(Nc3ccc(-c4cn[nH]c4-c4ccccn4)nc3)CC2)cc1 [TCMDC-138750] | 73.03
CC(C)N=C(N)NN=Cc1ccc(Cl)c(Cl)c1 [TCMDC-138131] | -38.45
Cc1cccc2nc(C(=O)Nc3nc(CN4CCC(C)CC4)cs3)cn12 [TCMDC-125340] | 11.88
O=C(Nc1ccc(OC2CCN(Cc3ccsc3)CC2)c(Cl)c1)c1ccco1 [TCMDC-134271] | 9.288
CNC(=O)c1ccc2[nH]cc(C3CCN(CC4CCC(NC(=O)/C=C/c5ccc(Cl)c(Cl)c5)CC4)CC3)c2c1 (centres unmarked) [TCMDC-139979] | 15.16
Cc1nc(N)nc(N)c1-c1ccc(Cl)cc1 [TCMDC-138984] | -0.9845
COc1ccc2nccc([C@@H](O)CN3CCC(NCc4cc5cc(OC(F)(F)F)ccc5[nH]4)CC3)c2c1 [TCMDC-140692] | 96.42
Cc1cccc2[nH]c(-c3ccc(-c4cccc(NC(=O)c5cccc(C(N)=O)c5)c4)cc3)nc12 [TCMDC-132197] | 5.465
